This passage reports growth results from PubChem BioAssay (NCI).

Test systems include SR leukemia; RPMI-8226 leukemia; OVCAR-8 ovarian; OVCAR-5 ovarian; OVCAR-4 ovarian; SK-OV-3 ovarian; OVCAR-3 ovarian; HS 578T breast; NCI/ADR-RES ovarian; T-47D breast; BT-549 breast; MDA-MB-435 melanoma; SW-620 colon; MCF7 breast; HCT-116 colon; HCC-2998 colon; KM12 colon; IGROV1 ovarian.
Holding throughout (assay): NCI-60 one-dose screen, 48 h (100 = growth as untreated, 0 = no growth, -100 = all killed)
Common to all, as to details: 10 µM

Compounds without any hit were thinned out: in the full panel of roughly 83,000, 20% have a hit.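 Activity criterion: percent growth below 10, measured after cells in 96-well plates were exposed to a single compound concentration for 48 hours.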 Unmarked numbers belong to inactive results. Calls of active or inactive are those of the source.

As for `CNC(=O)c1cc(Oc2ccc(NC(=O)Nc3ccc(Cl)c(C(C)(C)C)c3)c(F)c2)ccn1`, the growth in the test with SR leukemia was 43.4%; with RPMI-8226 leukemia it was 34.2%; in the test with OVCAR-8 ovarian it was 44.9%; with OVCAR-5 ovarian, 82.6%; in the test with OVCAR-4 ovarian, 33.1%; with SK-OV-3 ovarian it was 66.6%. Also, the growth with OVCAR-3 ovarian is 40.5%; in the test with HS 578T breast, 64%; in the test with NCI/ADR-RES ovarian, 40.2%; with T-47D breast, 20.5%; in the test on BT-549 breast, 47.2%; in the test on MDA-MB-435 melanoma it was 29.9%. Moreover, the growth with SW-620 colon was 69.2%; with MCF7 breast, 16%; with HCT-116 colon, 19.7%; in the test with HCC-2998 colon, 44.2%; in the test on KM12 colon it was 20.9%.

On to `CCCCCC(CCC)COC(=O)c1ccc(OC)cc1` (stereo not drawn), for which the growth in the test on SR leukemia is 101%; in the test with RPMI-8226 leukemia it was 91.8%; in the test on OVCAR-8 ovarian, 96.5%; with OVCAR-5 ovarian, 102%; in the test with OVCAR-4 ovarian it was 109%; in the test on SK-OV-3 ovarian, 101%. In addition, the growth with OVCAR-3 ovarian was 111%; in the test with HS 578T breast it was 106%; in the test with NCI/ADR-RES ovarian it was 103%; in the test on T-47D breast it was 87.7%; with BT-549 breast, 104%; with MDA-MB-435 melanoma it was 106%. In addition, the growth is 104% in the test with SW-620 colon; 92.5% in the test on MCF7 breast; 100% in the test with HCT-116 colon; 99.5% in the test on HCC-2998 colon; 109% in the test on KM12 colon.

Turning to `O=C(CCCC(=O)N/N=C/c1cc(Cl)ccc1O)N/N=C\c1cc(Cl)ccc1O`, the growth was 1.74% (active) in the test with SR leukemia; 27.3% in the test on RPMI-8226 leukemia; 20.3% with OVCAR-8 ovarian; 22.1% in the test on OVCAR-4 ovarian; 13.9% in the test on SK-OV-3 ovarian; 31.2% in the test on IGROV1 ovarian. In addition, the growth with OVCAR-3 ovarian was 35.5%; in the test on HS 578T breast, 68.4%; in the test on NCI/ADR-RES ovarian it was 14.1%; in the test with T-47D breast, 24.1%; in the test on BT-549 breast, 29.2%; in the test with MDA-MB-435 melanoma it was 45.1%. For the same compound, the growth with SW-620 colon was 30.9%; in the test on MCF7 breast, 14.3%; with HCT-116 colon, 24.7%; in the test on HCC-2998 colon it was 29.2%; with KM12 colon, 27.8%.

Take `CCCCOCC(=O)NC(NP(=O)(N(C)C)N(C)C)C(Cl)(Cl)Cl` (stereo not drawn): the growth in the test on SR leukemia was 111%; in the test on RPMI-8226 leukemia, 100%; with OVCAR-8 ovarian, 62.8%; in the test on OVCAR-5 ovarian, 109%; in the test on OVCAR-4 ovarian it was 116%; in the test on SK-OV-3 ovarian, 124%. The growth with OVCAR-3 ovarian is 98%; with HS 578T breast, 113%; in the test on NCI/ADR-RES ovarian, 105%; with T-47D breast, 7.73% (active); in the test on BT-549 breast, 117%; in the test with MDA-MB-435 melanoma, 102%. Also, the growth in the test on SW-620 colon was 108%; in the test on MCF7 breast, 103%; in the test with HCT-116 colon, 96.6%; in the test with HCC-2998 colon, 103%; with KM12 colon, 133%.

`COc1ccc(-c2nc(NC(=O)CS(=O)(=O)c3ccc(F)cc3)sc2C)cc1`: the growth was 32.5% with SR leukemia; 74% with OVCAR-8 ovarian; 95.4% with OVCAR-5 ovarian; 69.8% in the test with OVCAR-4 ovarian; 73.6% with SK-OV-3 ovarian; 54.5% with IGROV1 ovarian. Further, the growth in the test with OVCAR-3 ovarian was 56%; in the test with HS 578T breast, 79.5%; in the test on NCI/ADR-RES ovarian, 50.6%; with T-47D breast, 33.2%; with BT-549 breast, 66.3%; with MDA-MB-435 melanoma, 75%. Also, the growth in the test with SW-620 colon was 50.9%; in the test on MCF7 breast, 57.9%; in the test with HCT-116 colon it was 44.7%; in the test on HCC-2998 colon, 47.4%.

In the case of `C[C@@H]1C(=O)N(C[C@H](Cc2ccccc2)NC(=O)OCc2ccccc2)[C@]1(Cc1ccccc1)C(=O)OCc1ccccc1`, the growth in the test with SR leukemia is 35.2%; in the test on RPMI-8226 leukemia, 30.1%; in the test with OVCAR-8 ovarian, 40.7%; in the test on OVCAR-4 ovarian it was 22.1%; with SK-OV-3 ovarian it was 54.8%; in the test with IGROV1 ovarian it was 69.5%. The growth in the test with OVCAR-3 ovarian is 61.3%; with HS 578T breast it was 78.8%; with NCI/ADR-RES ovarian, 27%; in the test on T-47D breast it was 7.82% (active); in the test with BT-549 breast, 62.9%; in the test with MDA-MB-435 melanoma, 52%. The growth in the test on SW-620 colon is 52.6%; in the test with MCF7 breast it was 35%; with HCT-116 colon it was 32.3%; with HCC-2998 colon it was 71%; in the test with KM12 colon it was 26.6%.

As for `COc1ccc(-c2nc(-c3nc4ccc(C)cc4[nH]3)c3ccccn23)cc1`, the growth in the test with SR leukemia was 33.2%; with RPMI-8226 leukemia, -6.44% (active); in the test on OVCAR-8 ovarian, 6.19% (active); with OVCAR-4 ovarian, 44.1%; in the test on SK-OV-3 ovarian, 85.9%; in the test with IGROV1 ovarian, 36.5%. Moreover, the growth with OVCAR-3 ovarian is 72.6%; with HS 578T breast it was 74.7%; in the test on NCI/ADR-RES ovarian, 22.6%; in the test with T-47D breast it was 19.3%; in the test with BT-549 breast, 68.1%; in the test on SW-620 colon it was 61.2%. The figures for the growth in the test with MCF7 breast and with HCT-116 colon were 35% and 41.1%, respectively.

Consider `O=S(=O)(NCl)c1ccccc1`, for which the growth was 86% in the test on SR leukemia; 105% with RPMI-8226 leukemia; 103% in the test with OVCAR-8 ovarian; 95.9% with OVCAR-4 ovarian; 105% in the test on SK-OV-3 ovarian; 119% in the test on OVCAR-3 ovarian. In addition, the growth in the test with HS 578T breast is 102%; with NCI/ADR-RES ovarian it was 103%; with T-47D breast, 92%; in the test on BT-549 breast it was 102%; with MDA-MB-435 melanoma it was 98.9%; with SW-620 colon it was 107%. Besides, the growth is 85.5% in the test with MCF7 breast, 101% in the test with HCT-116 colon, 97.3% in the test with HCC-2998 colon and 102% with KM12 colon.

For `CCN(CC)CC(O)CNc1ccnc2cc(Cl)c(Cl)cc12` (stereo not drawn), the growth was 28.4% with SR leukemia; 90.3% in the test on RPMI-8226 leukemia; 84.3% in the test with OVCAR-8 ovarian; 85.9% in the test on OVCAR-4 ovarian; 106% in the test with SK-OV-3 ovarian; 91.1% with IGROV1 ovarian. Moreover, the growth in the test on OVCAR-3 ovarian is 92.5%; in the test with NCI/ADR-RES ovarian, 87.1%; in the test on T-47D breast, 93.1%; with BT-549 breast, 88.9%; with MDA-MB-435 melanoma it was 96.8%; in the test with SW-620 colon, 97.3%. For the same compound, the growth is 79.5% in the test on MCF7 breast, 64.2% with HCT-116 colon, 102% in the test on HCC-2998 colon and 94.2% in the test with KM12 colon.

With `CC(C)CCN(CCCNc1c2c(nc3cc(Cl)ccc13)CCCC2)CCC(C)C`, the growth is 7.94% (active) in the test on SR leukemia; 39.5% with RPMI-8226 leukemia; 79.4% in the test with OVCAR-8 ovarian; 50.8% with OVCAR-4 ovarian; 93.2% with SK-OV-3 ovarian; 50.2% in the test on IGROV1 ovarian. The growth was 81.6% in the test with OVCAR-3 ovarian; 74.3% in the test with NCI/ADR-RES ovarian; 61.7% with T-47D breast; 87% in the test on BT-549 breast; 86.2% in the test with MDA-MB-435 melanoma; 55.1% in the test on SW-620 colon. The growth in the test on MCF7 breast is 40%; in the test on HCT-116 colon, 31.8%; in the test with HCC-2998 colon, 90.1%; with KM12 colon, 73.1%.
